Compound activity as filed in PubChem.
DAX1 inh-1: inhibitors of DAX1 repression of SF-1 activated StAR promoter; inhibition, % at 6.8 µM; HEK293T StAR-luciferase reporter, SF-1/DAX-1 repression relief; AID 652010; actives 1.1% (n = 370,000);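 active means inhibition above the mean over all tested compounds plus 3 SD, cut at about 3.6% in these data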;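 further: 0% = DAX-1 cells with DMSO and 100% = cells lacking DAX-1 with DMSO; higher inhibition means more luminescence from relief of DAX-1 repression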
hcDAF-12 act: activators of H. contortus DAF-12 nuclear receptor | HEK293 hcDAF-12 lit1-tk-luc reporter, luminescence; 0% DMSO, 100% Δ7-dafachronic acid | activation, % at 6.8 µM | AID 652067 | actives 1.4% (n = 370,000);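 active means activation above the mean of all tested compounds plus 3 SD, cut at about 5.5% in these data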;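 further: 100% = response to 3 µM Δ7-dafachronic acid high control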
ssDAF12 agonist: activates DAF-12 receptor from parasite S. stercoralis; HEK293 ssDAF-12/GRIP1 lit1-tk-luc reporter, luminescence; % of 3 µM dafachronic acid response; activation, % at 6.8 µM; actives 1% (n = 370,000);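 active means activation above the mean over all tested compounds plus 3 SD, cut at about 0.9% in these data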;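 further: 0% = DMSO-only wells and 100% = 3 µM delta7-dafachronic acid wells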
hgDAF-12 ag: activates the H. glycines DAF-12 receptor ligand-binding domain; HEK293 GAL4-hgDAF12 UAS-luciferase reporter, agonist luminescence; normalized to butyrate control; activation, % at 6.8 µM; actives 1.8% (n = 370,000); AID 687014;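 active means activation above a cutoff set at the mean of all screened compounds plus 3 SD, cut at about 10% in these data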;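 further: 0% = DMSO wells and 100% = sodium butyrate wells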
PolyA inh: yeast polyadenylation inhibition; S. cerevisiae SKY197-pL101 polyadenylation reporter, beta-gal luminescence; efflux-impaired pdr1/pdr3 knockout yeast; score 100 = 6 SD above DMSO; activity score, % at 12 µM; actives 0.02% (n = 300,000); AID 1875;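 active means lowest replicate activity score at least 50, where 100 means six control SD above control mean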;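 further: yeast exposed to compound for 9 h at 30 °C; higher score means more reporter readthrough which indicates perturbed polyadenylation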
DAX1 inh-2: NR0B1 (DAX1) inhibition. P51843. HEK293 Gal4-DAX1 luciferase reporter, luminescence. inhibition, % at 6.75 µM. actives 0.99% (n = 340,000);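 active means inhibition above the mean over all tested compounds plus 3 SD, cut at about 4.2% in these data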;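 further: 0% = DAX1-transfected cells with DMSO and 100% = empty-vector control cells with DMSO; inhibition shows as a rise in luminescence from relieved DAX1 repression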
Target sequence (P51843 207-470 limits assumed): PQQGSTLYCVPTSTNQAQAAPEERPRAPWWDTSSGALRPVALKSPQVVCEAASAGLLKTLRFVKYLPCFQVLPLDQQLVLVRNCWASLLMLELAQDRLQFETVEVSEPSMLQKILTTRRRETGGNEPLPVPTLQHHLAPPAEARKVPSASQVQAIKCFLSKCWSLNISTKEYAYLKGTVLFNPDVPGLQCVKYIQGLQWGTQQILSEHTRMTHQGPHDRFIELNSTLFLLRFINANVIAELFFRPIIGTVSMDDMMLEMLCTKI
DAX1 inh confirm: NR0B1 (human) inhibition, confirmation | shares compounds with DAX1 inh-1 | HEK293T StAR-promoter luciferase reporter, SF-1/DAX-1 repression | inhibition, % at 6.8 µM | actives 87% (n = 2,400) | AID 652134;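 active means inhibition above the average of every tested compound plus 3 SD, cut at about 3.8% in these data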;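 further: 0% = DAX-1 cells with DMSO and 100% = no DAX-1 control cells with DMSO; active compounds raise luminescence by relieving repression of the StAR reporter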
Target sequence (P51843 whole entry, looked up): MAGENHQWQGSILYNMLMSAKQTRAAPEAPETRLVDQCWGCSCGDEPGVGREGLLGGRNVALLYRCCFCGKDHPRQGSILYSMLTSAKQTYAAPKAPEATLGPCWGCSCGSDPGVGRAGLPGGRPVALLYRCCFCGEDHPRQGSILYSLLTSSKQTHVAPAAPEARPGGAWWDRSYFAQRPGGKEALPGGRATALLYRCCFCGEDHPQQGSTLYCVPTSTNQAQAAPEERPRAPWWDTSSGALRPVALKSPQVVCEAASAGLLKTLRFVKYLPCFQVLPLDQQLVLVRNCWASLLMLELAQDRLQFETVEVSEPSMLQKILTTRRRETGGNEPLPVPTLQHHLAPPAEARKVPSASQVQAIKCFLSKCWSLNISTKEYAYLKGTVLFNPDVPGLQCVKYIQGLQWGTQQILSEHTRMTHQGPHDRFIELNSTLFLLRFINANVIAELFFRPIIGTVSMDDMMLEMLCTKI
SF1 mutant ctr: nonselective inhibitor or artifact in SF-1 mutant DAX1 counter-screen. inhibition, % at 6.8 µM. shares compounds with DAX1 inh-1. actives 78% (n = 2,400). HEK293 StAR-luciferase, SF-1 AF2 mutant, luminescence. AID 652136;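 active means inhibition above the mean of all tested compounds plus 3 SD, cut at about 3% in these data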;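 further: 0% = DAX-1 transfected cells with DMSO and 100% = cells without DAX-1 with DMSO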
Numbers without * were called inactive; x = no result given. An excerpt weighted towards active compounds, which were near 4.1% of everything screened.

SMILES	DAX1 inh-1	hcDAF-12 act	ssDAF12 agonist	hgDAF-12 ag	PolyA inh	DAX1 inh-2	DAX1 inh confirm	SF1 mutant ctr
C#CCN1CC(COc2ccccc2)OCCS1(=O)=O (stereo not given)	0.6	-1.4	-0.5	-1.1	x	x	x	x
CC(C)OC(=O)CSc1nnc2c3ccccc3n(C)c2n1	-0.1	3.1	-0.7	-0.4	-6.6	0.0	x	x
COCCCNC(=O)CSc1nnc(-c2ccncc2)n1-c1ccc(OC)cc1	-0.1	-1.6	-1.7	1.1	x	x	x	x
Cn1ccnc1SCC(=O)Nc1ccc2ccccc2c1	5.7*	5.0	1.2*	9.1	-1.4	0.3	10.3*	6.3*
Cc1cc2nc(-c3ccc(F)cc3)c(Cc3ccccc3)n2c(C)c1Br	-0.8	5.1	0.1	0.6	x	x	x	x
COC(=O)c1ccc(SCc2cnc(Cl)s2)cc1	0.1	2.9	-1.1	1.6	-4.8	0.8	x	x
CCN=c1scc(-c2ccco2)n1/N=C/c1ccc(OC)c(O)c1	5.0*	2.8	0.4	9.8	-12.0	2.3	15.5*	7.3*
O=C(Cc1ncc(C(F)(F)F)cc1Cl)NCc1ccco1	-0.1	-0.9	-1.5	0.6	-5.0	2.0	x	x
COc1ccc(CNC(=O)O[C@H]2CC[C@@]34CCCN3C(=O)CCC[C@H]4[C@H]2C)cc1	x	-1.4	-1.7	0.4	x	x	x	x
Cc1ccc(C)c(NC(=S)c2ccccn2)c1	0.4	2.1	0.2	8.2	-28.4	0.3	x	x
Cc1ccc2c(c1)C(CS(=O)(=O)NCC(C)C)NC2 (stereo not given)	-0.7	1.0	-0.7	-1.2	x	x	x	x
CC(C)NC(=O)N[C@H]1CC[C@H](CC(=O)NCc2ccc(Oc3ccccc3)cc2)O[C@@H]1CO	4.5*	0.4	-0.8	2.2	x	x	0.0	2.8
Cc1c(C(=O)OCC(C)C)[nH]c2c1C(=O)CC(c1ccco1)C2 (stereo not given)	6.3*	-2.4	-0.9	-4.5	-4.6	-1.6	9.0*	-7.8
COc1cc2cc(C(=O)NC(C)c3cccc4ccccc34)c(N)nc2cc1OC (stereo not given)	5.1*	-2.9	-1.4	1.9	x	x	2.3	-1.1
CNc1cc(-c2ccc(CC#N)cc2)ncn1	4.5*	3.0	-0.7	8.3	x	x	6.8*	5.5*
O=C(Nc1cc(Cl)ccc1Cl)c1ccc(-c2ccccc2)cc1	0.8	1.5	-0.1	0.3	-8.9	-0.6	x	x
COC(=O)[C@]12C[C@H](CC(=O)NCCCCc3ccccc3)C(=O)N(CCC3=CCCCC3)C1=C[C@H](C(C)(C)C)O[C@@H]2C	-0.1	-1.2	-0.6	2.6	x	x	x	x
Cc1ccccc1OCC(=O)Nc1ccc2c(c1)C(=O)N(CCC(=O)O)C2=O	0.0	-0.2	-0.7	-0.3	-8.6	1.1	x	x
CC(=O)Nc1nc2ncccn2c1-c1ccc(C)cc1	-0.2	-0.7	-0.9	-1.4	x	x	x	x
O=C(NC1CC1)c1cc2cc3ccccc3nc2s1	4.9*	0.7	-0.3	9.5	-19.2	1.1	7.6*	4.6*
COc1ccc(/C(N)=N/OC(=O)C2CCCCC2)cc1	5.9*	0.5	0.3	8.7	0.0	1.5	8.9*	5.8*
Cc1ccc2nc(SC(C)C(=O)N3CCOCC3)[nH]c2c1 (stereo not given)	7.3*	3.8	-0.5	11.2*	10.0	1.5	6.2*	5.0*
CCOC(=O)c1c(C)[nH]c(C(=O)OCc2ccccc2)c1C	15.3*	3.8	1.9*	12.0*	-11.7	0.6	11.5*	5.5*
Cc1nc2ccc(NC(=O)CS(=O)(=O)c3ccccc3)cc2s1	6.0*	0.9	0.1	6.9	6.2	0.7	5.6*	3.0*
O=C(Nc1ccccn1)c1ccc(Cl)s1	5.2*	1.3	-0.4	12.2*	11.8	1.9	7.0*	6.2*
SMILES	DAX1 inh-1	hcDAF-12 act	ssDAF12 agonist	hgDAF-12 ag	PolyA inh	DAX1 inh-2	DAX1 inh confirm	SF1 mutant ctr
O=C(CSCc1nc2ccccc2[nH]1)Nc1ccccc1	0.5	0.1	-1.3	-0.1	11.1	0.7	x	x
CC(=O)N1CCN(c2ccc(N3CCN(C(C)=O)[C@@H](C)C3)c(C)c2)[C@@H](C)C1	-1.7	-1.9	-1.1	1.0	x	x	x	x
O=C(Nc1ccon1)c1ccc(Br)s1	-0.7	-0.2	-1.4	2.2	5.9	0.3	x	x
Cc1ccc(C(=O)CSc2nnc(N)s2)c(C)c1	7.8*	3.9	1.0*	12.9*	-8.5	0.9	8.9*	5.4*
O=C(O)CCC1(CCC(=O)O)CCCC(CCC(=O)O)(CCC(=O)O)C1=O	-2.0	-0.9	-1.2	-0.8	x	0.6	x	x
COc1cccc(-c2nnc(NC(=O)CCS(=O)(=O)c3ccc(F)cc3)o2)c1	-0.1	0.2	-1.2	5.3	x	-0.1	x	x
CCCCCCCCN1C(=O)N2Cc3ccc(C)cc3C2CS1(=O)=O (stereo not given)	0.1	-1.0	-1.3	1.9	x	x	x	x
CCc1ccc(C(=O)NNC(=O)Cn2c(=O)cnc3ccccc32)cc1	5.4*	-1.0	-0.5	2.2	x	-1.2	1.6	-0.9
Fc1ccc2nc(Nc3nc4c(F)cccc4s3)sc2c1	0.2	3.7	0.3	0.4	18.7	-0.5	x	x
COc1ccc(-n2c(COc3ccccc3)nnc2SCc2nc3ccccc3[nH]2)cc1	0.6	0.4	-1.4	-0.8	x	x	x	x
CC(C)[C@@H](C)/C=C/[C@@H](C)[C@H]1CC[C@@H]2[C@]1(C)CCC1[C@]23C=C[C@]2(C[C@@H](O)CC[C@]12C)N(c1cnccn1)O3 (stereo not given in full)	4.6*	2.4	-0.4	1.9	x	x	-0.1	0.4
CCOC(=O)[C@]12CCCCC/C=C\1N(Cc1ccc(OC)cc1)C(=O)[C@H]2CC(=O)NCc1cccs1	0.2	-1.7	0.1	3.6	x	x	x	x
CCN1CCN(S(=O)(=O)c2ccc(Cl)c(C(=O)NCCc3ccccc3)c2)CC1	5.6*	2.5	0.1	6.9	-6.7	0.8	3.1	2.7
O=C(COC(=O)C1COc2ccccc2O1)Nc1cccc(Cl)c1 (stereo not given)	-0.1	1.7	-0.7	0.0	x	0.3	x	x
Cc1cnc(C(=O)N(c2ccccc2)C(c2ccccc2)c2nc3ccccc3[nH]2)cn1 (stereo not given)	6.0*	3.2	-0.2	9.3	x	x	5.0*	3.7*
O=C(OCC(=O)N1CCCCC1)c1cc(=O)[nH]c2ccccc12	4.9*	2.9	-0.5	5.7	x	1.4	3.3	2.5
